# Source: PubChem (Corson Lab, School of Medicine, Indiana University)
# FECH block – inhibitors of human ferrochelatase; calls only at 10 µM (by protocol); 20,000 tested, 3.3% active; purified FECH, Ni-mesoporphyrin absorbance 550 nm; P22830;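 active means enzyme reaction rate more than 3 SD below the solvent-only control wells on the same plate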;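 further: lower slope than DMSO wells means FECH inhibition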
# Target sequence (P22830 whole entry, looked up): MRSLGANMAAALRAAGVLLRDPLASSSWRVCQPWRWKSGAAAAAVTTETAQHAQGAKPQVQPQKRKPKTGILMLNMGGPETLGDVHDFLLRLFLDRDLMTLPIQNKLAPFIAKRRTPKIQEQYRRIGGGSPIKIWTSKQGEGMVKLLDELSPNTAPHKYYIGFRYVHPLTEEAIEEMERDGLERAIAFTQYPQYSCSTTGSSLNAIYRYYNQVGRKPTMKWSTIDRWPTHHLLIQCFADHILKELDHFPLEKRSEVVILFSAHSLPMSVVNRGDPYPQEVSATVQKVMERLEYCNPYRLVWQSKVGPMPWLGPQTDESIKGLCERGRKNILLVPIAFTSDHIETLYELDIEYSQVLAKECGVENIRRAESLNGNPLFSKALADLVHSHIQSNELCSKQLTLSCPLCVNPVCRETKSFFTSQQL
# * hit, by the source's call; i = inactive; + = active, no number. Only a selection was taken, and hits are over-represented in it overall.
SMILES,FECH block
Cc1cc(N(C)C)nc(N2CCN(S(=O)(=O)c3ccc(Cl)cc3)CC2)n1,i
CCC1=C(c2ccc(OC)cc2)S(=O)(=O)N(CC(=O)Nc2ccc(C)cc2C)C1=O,i
Cc1cc(N2CCOCC2)nc(N2CCN(S(=O)(=O)c3ccc(I)cc3)CC2)n1,i
Cc1ccccc1NCc1cc(=O)n2[nH]c(NCc3ccccc3Cl)nc2n1,+
COC(=O)c1ccc(CNC(=O)Cc2csc(C(C)=O)c2)cc1,i
CCOC(=O)c1cc2ccsc2n1CC(=O)Nc1c(C)cc(C)cc1C,+
CCOc1ccc(N(Cc2nc3nc(C)cc(C)n3n2)S(C)(=O)=O)cc1,i
Cc1nc2ncnn2c(Sc2ccc(NC(=O)Nc3ccc(Br)cc3)cc2)c1C,i
Cc1ccc(C)c(OCc2cc(C(=O)NCc3nnc4n3CCC4)no2)c1,+
CC(C)NC(=O)c1nc[nH]c1C(=O)NCC1CC1,i
COc1ccc(Nc2cc(C)nc(Nc3ccc(NC(=O)c4ccco4)cc3)n2)cc1,i
COc1cccc(Nc2nc(N(C)C)nc3c2cnn3-c2ccccc2)c1,i
O=C(Nc1nc2n(n1)C(c1ccc(F)cc1)C=C(c1ccccc1)N2)c1ccccc1 (stereo not drawn),+
CCCN(CCC)c1ncc(NS(=O)(=O)c2cc(C)cc(C)c2)cc1C(=O)O,+
Cc1cc(Nc2ccc(OC(=O)c3ccncc3)cc2)n2nc(-c3cccnc3)nc2n1,i
CCCC(=O)Nc1nc2n(n1)C(c1ccccc1Cl)C=C(c1ccccc1)N2 (stereo not drawn),i
Cc1ccc2oc(C(=O)N3CCN4C(=O)CN(C)C(=O)C4C3)c(C)c2c1 (stereo not drawn),i
Cc1cc(NC(=O)c2ccc(C)c(C)c2)n(-c2ncnc3c2cnn3-c2cccc(Cl)c2)n1,i
Cc1ccc(N2C(=O)N(Cc3ccc(C(C)(C)C)cc3)c3ccccc3S2(=O)=O)cc1F,i
COc1ccc(S(=O)(=O)N2CCC(n3c(C(F)(F)F)nc4cccnc43)CC2)cc1OC,+
CCOc1ccc(NC(=O)Nc2ccc(Sc3c(CC)c(C)nc4ncnn34)cc2)cc1,i
O=C(CN1CCCN(Cc2ccccc2Cl)S1(=O)=O)Nc1ccccc1,i
Cc1cccc(-c2nc3nc(CNC(C)C)cc(=O)n3[nH]2)c1,i
CC1CN(c2ccccc2)CCN1C(=O)c1cc(-c2ccncc2)n[nH]1 (stereo not drawn),i
COc1ccc(C)cc1NC(=O)Cn1ccnc1-c1nccn1C,i
SMILES,FECH block
CCNC(=O)COc1nc(CC)nc2onc(-c3ccc(F)cc3)c12,+
C=CCN(Cc1ccc(C)s1)C(=O)c1cnc2sc(C)c(C)n2c1=O,i
CCc1ccccc1Nc1c(-c2ccc3c(c2)CCCC3)c(=O)c1=O,i
CCCc1c(C)nc2ncnn2c1Sc1ccc(NC(=O)c2ccccc2OC)cc1,i
CC(C)NC(=O)C1CCC(Cn2c(=O)c3sccc3n(CC(=O)N3CCCC3)c2=O)CC1 (stereo not drawn),i
NS(=O)(=O)c1ccc(NC(=O)c2ccc(=O)n(Cc3ccc(Cl)cc3)c2)cc1,i
CCN1CCN(C(=O)CN2c3ccc(C(C)C)cc3-c3ccccc3S2(=O)=O)CC1,+
Cc1ccc(CNC(=O)C2(C)Cn3nc(C(=O)NCCc4ccccc4)cc3C(=O)N2C)cc1 (stereo not drawn),i
CNC(=O)c1ccc(Cn2c(=O)c3cc(OC)c(OC)cc3n(CC(=O)Nc3ccccc3)c2=O)cc1,i
COc1ccc(CC(=O)Nc2ccc(Cl)c(N3CCCS3(=O)=O)c2)cc1,i
CCN1C(SCC(=O)N(C)c2ccccc2)=NS(=O)(=O)c2ccccc21,+
CSc1nc(-c2ccc(C)cc2)c(C#N)c(N2CCN(c3ccccc3)CC2)n1,i
CCOc1ccc(N(Cc2nc3nc(C)cc(C)n3n2)C(=O)c2cccc(Cl)c2)cc1,i
Cc1cccc(C(=O)Nc2nc3n(n2)C(c2ccc(Cl)cc2)C=C(c2ccccc2)N3)c1 (stereo not drawn),+
C=CCn1cc(CN[C@H](C)c2cccc(OC)c2)c(C)n1,+
C=CCNc1ccccc1C(=O)NC1C(=O)Nc2cc(OC)ccc21 (stereo not drawn),i
CCc1c(C)nc2ncnn2c1Sc1ccc(NC(=O)Cc2ccc(OC)cc2)cc1,i
Cc1ccc(OCCN(C)C(=O)c2ccc(Cn3nnnc3C)cc2)c(C)c1,i
Cc1ccn2c(=O)cc(COc3cccc(NC(=O)c4cccc(Br)c4)c3)nc2c1,i
Cc1cccc(CN2CCCN(CC(=O)Nc3ccc(F)cc3)S2(=O)=O)c1,+
CCN1CCN(Cc2cc(=O)n3[nH]c(-c4ccccc4C)nc3n2)CC1,i
Cc1ccc(NC(=O)CNC(=O)c2cnnn2-c2ccccc2)c(F)c1,i
c1nc(C2CCCNC2)cc(N2CC3CC4CC2C[C@@H](C4)C3)n1 (stereo partly drawn),i
Cc1ccc(NC(=O)CC(=O)NCCSc2nccn2C)c(C)c1,i
CCCc1nc2nc(CC)[nH]n2c(=O)c1N,i
SMILES,FECH block
CN(CC1COCCO1)C(=O)c1nccc2ccccc12 (stereo not drawn),+
Cc1ccc(OCC(=O)Nc2ccc(C)c(OCc3cc(=O)n4cccc(C)c4n3)c2)cc1C,+
Cc1ccccc1-c1nc2nc(CNC(C)C)cc(=O)n2[nH]1,i
Cc1ccc2[nH]cc(-c3ccc4cc[nH]c(=O)c4c3)c2c1,i
COc1ccc(Cn2c(CNS(=O)(=O)c3ccccc3)nc3cccnc32)cc1,+
COc1ccc(C)cc1-n1cnnc1Cn1nc(C)c(C)c1C,i
O=c1cc(CNc2ccccc2F)nc2nc(NCc3ccc(F)cc3)[nH]n12,i
Cc1nn(C)c(Cl)c1CN(C)Cc1noc(CC(C)C)n1,i
Cc1ccc(-c2cc(O)c3c(c2)CN(C(=O)CCCn2cncn2)CCO3)cc1,i
Cc1ccc(-c2nn(-c3ccccc3)cc2C2NCCc3[nH]cnc32)o1 (stereo not drawn),i
CCc1c(C)nc2ncnn2c1Sc1ccc(NC(C)=O)cc1,i
Cc1cnc(C)c(N2CC[C@@H](N3CCN(CCc4ccccc4)CC3)[C@H](O)C2)n1,i
O=C(c1ccc(CSc2ncn[nH]2)o1)N1CCC(Oc2cccnc2)CC1,i
Fc1ccc(Nc2nc(NCC3CCCO3)nc3c2cnn3-c2ccccc2)cc1 (stereo not drawn),i
CCCC(=O)N1CCC(N2CCN(c3nccc(NCC)n3)CC2)CC1,i
COc1cccc(Nc2nc(NCC(C)O)nc3c2cnn3-c2ccccc2)c1 (stereo not drawn),i
COc1ccc(N2C(=O)CCS2(=O)=O)cc1S(=O)(=O)Nc1ccccc1Oc1ccccc1,i
CCc1c(C)nc2ncnn2c1Sc1ccc(NC(=O)c2ccccc2Cl)cc1,i
CC(C)CCNC(=O)c1nc[nH]c1C(=O)N1CCC(C)CC1,i
CCOc1ccc(Nc2nc(NCCCO)nc3c2cnn3-c2ccccc2)cc1,i
CCCC1C=CCN1c1ncnc2sc3c(c12)CCNC3 (stereo not drawn),+
Cc1csc(CN2CC[C@@H](c3ccc4c(c3)OCO4)[C@H](O)C2)n1,i
Cc1cccc(C(=O)Nc2ccccc2Sc2c(C)c(C)nc3ncnn23)c1,+
CC(C)OCCCNc1nc(Nc2ccc(F)cc2)c2cnn(-c3ccccc3)c2n1,i
CCc1noc(CN(CC)C(=O)C(c2cccc(C)c2)N(C)C)n1 (stereo not drawn),i
COc1cccc(C(=O)N(Cc2nc3nc(C)c(Cl)c(C)n3n2)c2ccc(C)cc2)c1,i
CCCc1c(C)nc2ncnn2c1Sc1ccccc1NC(=O)c1ccc(C)cc1,i
O=c1c(-c2ccc3c(c2)CCCC3)c(N2CCN(c3ccccc3F)CC2)c1=O,i
